Test systems include SR leukemia; RPMI-8226 leukemia; OVCAR-8 ovarian; OVCAR-5 ovarian; OVCAR-4 ovarian; SK-OV-3 ovarian; IGROV1 ovarian; OVCAR-3 ovarian; HS 578T breast; NCI/ADR-RES ovarian; T-47D breast; BT-549 breast; MDA-MB-435 melanoma; SW-620 colon; MCF7 breast; HCT-116 colon; HCC-2998 colon; KM12 colon.
Common to all, as to test: NCI-60 one-dose screen, 48 h (100 = growth as untreated, 0 = no growth, -100 = all killed)
Settings in all cases: 10 µM unless noted

Each structure is given as a SMILES string. The panel holds about 83,000 compounds, 20% with a hit somewhere; the sample as a whole holds those more often.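 48-hour exposure, single concentration, 96-well plates; percent growth endpoint where 0 means no net growth. Active: below 10.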 A number with no mark means an inactive call. Calls of active or inactive are those of the source.

For `CN1CCN(c2ccc3c(C(N)=O)c(NC(=O)c4ccc(C(C)(C)C)cc4)sc3c2)CC1`, the growth with SR leukemia is 34.7%; in the experiment on RPMI-8226 leukemia, 20.1%; in the experiment on OVCAR-8 ovarian, 95.4%; in the experiment with OVCAR-5 ovarian it was 81.1%; with OVCAR-4 ovarian, 92.3%; with SK-OV-3 ovarian, 107%. The growth in the experiment on IGROV1 ovarian was 90.3%; in the experiment with OVCAR-3 ovarian it was 79.3%; in the experiment with HS 578T breast, 91.2%; with NCI/ADR-RES ovarian it was 85.9%; in the experiment on T-47D breast, 92.3%; in the experiment on BT-549 breast it was 89.9%. In addition, the growth is 95.1% in the experiment with MDA-MB-435 melanoma; 43.6% in the experiment with SW-620 colon; 39.7% in the experiment with MCF7 breast; 37.6% in the experiment on HCT-116 colon; 96.2% in the experiment with HCC-2998 colon; 81.7% with KM12 colon.
With `O=C(CN1C(=O)S/C(=C\c2ccccc2)C1=O)Nc1ccc(C(=O)/C=C/c2cc3ccccc3nc2Cl)cc1`, the growth with SR leukemia is 42.4%; in the experiment with RPMI-8226 leukemia it was 26.2%; in the experiment with OVCAR-8 ovarian, 81.9%; in the experiment on OVCAR-5 ovarian, 99.5%; in the experiment with OVCAR-4 ovarian it was 41.9%; with SK-OV-3 ovarian, 82.5%. For the same compound, the growth with IGROV1 ovarian was 80.4%; in the experiment with OVCAR-3 ovarian, 85.6%; in the experiment on HS 578T breast, 96.1%; in the experiment with NCI/ADR-RES ovarian, 88.8%; in the experiment on T-47D breast, 54.6%; with BT-549 breast, 60.9%. In addition, the growth was 82.9% with MDA-MB-435 melanoma; 98% with SW-620 colon; 26.6% in the experiment with MCF7 breast; -64.1% (active) in the experiment with HCT-116 colon; 97.8% in the experiment with HCC-2998 colon; 87.7% in the experiment with KM12 colon.
With `COC1=C(c2ccccc2)C(=O)C(OC)=C(c2ccccc2)C1=O`, the growth in the experiment with SR leukemia is 79.8%; in the experiment on RPMI-8226 leukemia, 93.5%; in the experiment with OVCAR-8 ovarian it was 100%; with OVCAR-5 ovarian, 119%; with OVCAR-4 ovarian, 59.6%; in the experiment on SK-OV-3 ovarian, 81.2%. For the same compound, the growth with IGROV1 ovarian is 93.2%; with OVCAR-3 ovarian, 72.6%; in the experiment on HS 578T breast it was 96.8%; with NCI/ADR-RES ovarian it was 102%; with T-47D breast, 60.9%; with BT-549 breast, 104%. Besides, the growth in the experiment on MDA-MB-435 melanoma was 93.7%; with SW-620 colon, 98.8%; with MCF7 breast, 85.2%; in the experiment on HCT-116 colon, 96.3%; in the experiment with HCC-2998 colon it was 94.4%; with KM12 colon it was 98.6%.
For `N#Cc1c(NC(=O)c2ccc(F)c(Cl)c2)sc2c1CCC(=O)C2`, the growth in the experiment on SR leukemia is 0.0131% (active); in the experiment on RPMI-8226 leukemia, 0.133% (active); in the experiment with OVCAR-8 ovarian, 16.6%; in the experiment on OVCAR-5 ovarian, -14.6% (active); with OVCAR-4 ovarian it was -52% (active); in the experiment with SK-OV-3 ovarian it was 25.8%. Besides, the growth was -25.7% (active) in the experiment on IGROV1 ovarian; -47.3% (active) in the experiment on OVCAR-3 ovarian; -2.33% (active) in the experiment with HS 578T breast; -11.8% (active) in the experiment on NCI/ADR-RES ovarian; -18.3% (active) in the experiment on T-47D breast; 2.09% (active) with BT-549 breast. Further, the growth was -39.5% (active) with MDA-MB-435 melanoma; -24% (active) in the experiment on SW-620 colon; 4.86% (active) with MCF7 breast; 0.878% (active) with HCT-116 colon; 25.8% in the experiment on HCC-2998 colon; 4.23% (active) in the experiment with KM12 colon.
Consider `Oc1ccc(CSc2nnc(-c3ccncc3)o2)c2cccnc12`, for which the growth was 50.4% with SR leukemia; 5.35% (active) with RPMI-8226 leukemia; 15.8% in the experiment with OVCAR-8 ovarian; 35.7% in the experiment with OVCAR-5 ovarian; 19.7% with OVCAR-4 ovarian; 4.05% (active) in the experiment with SK-OV-3 ovarian. Besides, the growth was 22.4% in the experiment with IGROV1 ovarian; 19.8% in the experiment with OVCAR-3 ovarian; 5.36% (active) in the experiment with HS 578T breast; 58.4% in the experiment on NCI/ADR-RES ovarian; 15.8% in the experiment on T-47D breast; 23.7% with BT-549 breast. The growth with MDA-MB-435 melanoma is 13.4%; with SW-620 colon, 16.4%; with MCF7 breast, 4.01% (active); in the experiment on HCT-116 colon, 8.9% (active); with HCC-2998 colon, 30.2%; with KM12 colon, 14.2%.
In the case of `NNC(=O)c1sc2nc(-c3cnccn3)cc(-c3cccs3)c2c1N`, the growth with SR leukemia was 86.5%; in the experiment with RPMI-8226 leukemia it was 107%; with OVCAR-8 ovarian, 93.8%; in the experiment on OVCAR-5 ovarian, 99.1%; in the experiment on OVCAR-4 ovarian, 74.4%; in the experiment with SK-OV-3 ovarian it was 92.1%. In addition, the growth with IGROV1 ovarian was 89.5%; with OVCAR-3 ovarian it was 84.5%; with HS 578T breast, 119%; in the experiment on NCI/ADR-RES ovarian, 105%; in the experiment on T-47D breast it was 86.4%; in the experiment on BT-549 breast it was 101%. In addition, the growth in the experiment on MDA-MB-435 melanoma is 100%; with SW-620 colon, 110%; in the experiment on MCF7 breast, 84.6%; in the experiment on HCT-116 colon, 99.3%; in the experiment on HCC-2998 colon it was 100%; in the experiment with KM12 colon, 92.6%.
Take `CS(=O)(=O)c1ccc(-c2nn(-c3ccccc3)cc2/C=C/C(=O)c2ccc(Br)cc2)cc1`: the growth with SR leukemia is 59.6%; in the experiment on RPMI-8226 leukemia it was 32.8%; in the experiment with OVCAR-8 ovarian it was 93.6%; in the experiment with OVCAR-5 ovarian, 101%; with OVCAR-4 ovarian, 90.6%; in the experiment on SK-OV-3 ovarian, 107%. Further, the growth is 95% with IGROV1 ovarian; 70.3% in the experiment on OVCAR-3 ovarian; 117% in the experiment with HS 578T breast; 85.2% with NCI/ADR-RES ovarian; 87.8% in the experiment with T-47D breast; 105% in the experiment with BT-549 breast. Also, the growth with MDA-MB-435 melanoma was 95.3%; in the experiment with SW-620 colon it was 86.9%; in the experiment with MCF7 breast it was 50.2%; with HCT-116 colon it was 73.2%; with HCC-2998 colon it was 105%; in the experiment with KM12 colon, 80%.
Consider `N/C(=N\OC(=O)CSc1nc2ccccc2s1)c1ccc2ccccc2c1`, for which the growth in the experiment on SR leukemia was 117%; in the experiment with RPMI-8226 leukemia, 110%; in the experiment with OVCAR-8 ovarian, 98.8%; with OVCAR-5 ovarian, 98.9%; with OVCAR-4 ovarian it was 109%; with SK-OV-3 ovarian, 101%. The growth is 97.3% with IGROV1 ovarian; 116% in the experiment with OVCAR-3 ovarian; 105% in the experiment with HS 578T breast; 104% in the experiment with NCI/ADR-RES ovarian; 97.7% in the experiment on T-47D breast; 100% in the experiment on BT-549 breast. Besides, the growth was 104% in the experiment with MDA-MB-435 melanoma; 100% in the experiment on SW-620 colon; 94.2% in the experiment with MCF7 breast; 103% in the experiment with HCT-116 colon; 107% with HCC-2998 colon; 103% in the experiment with KM12 colon.
Take `COc1cc(-c2noc(C[C@@H](NC(=O)OCc3ccccc3)C(C)C)n2)cc(OC)c1OC`: the growth in the experiment on SR leukemia is 95%; in the experiment with RPMI-8226 leukemia it was 106%; with OVCAR-8 ovarian it was 100%; in the experiment with OVCAR-5 ovarian, 97.3%; with OVCAR-4 ovarian, 102%; in the experiment with SK-OV-3 ovarian, 94.5%. For the same compound, the growth was 99.5% with IGROV1 ovarian; 110% in the experiment with OVCAR-3 ovarian; 97.2% in the experiment with HS 578T breast; 104% in the experiment with NCI/ADR-RES ovarian; 90.2% with T-47D breast; 105% with BT-549 breast. The growth in the experiment with MDA-MB-435 melanoma is 106%; in the experiment on SW-620 colon it was 98.5%; in the experiment with MCF7 breast it was 87.3%; in the experiment on HCT-116 colon, 101%; in the experiment on HCC-2998 colon, 103%; in the experiment with KM12 colon it was 105%.

Source of the values: PubChem BioAssay (NCI).
